# Results reported in PubChem BioAssay (NCI).
# About 79,000 compounds went through this panel and 15% of them were active in at least one assay; those are over-represented in the sample as a whole. A number with no mark means an inactive call. Activity calls are given as the source filed them. Cut-off read from the data, not from the text of the source: active = growth inhibition above about 70%; inactive = the rest.
# Columns and labels:
# [1] = NCI Yeast Anticancer Drug Screen. Data for the rad52 strain (AID 147);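 note: 0% = growth of vehicle-treated control cultures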; conditions: S. cerevisiae rad52 mutant growth inhibition, active compounds read high
# Procedure, shortened: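 Yeast strain carrying a DNA damage repair alteration was exposed to test compounds. Growth inhibition was measured relative to vehicle-treated controls.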
# [2] = NCI Yeast Anticancer Drug Screen. Data for the wt1 strain (AID 149);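 note: 0% = growth of vehicle-treated wt1 cultures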; conditions: S. cerevisiae wt1 strain (SPY 50644) growth inhibition, active compounds read high
# Procedure, shortened: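 wt1 yeast, compound-treated; % growth inhibition vs vehicle control.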
# [3] = NCI Yeast Anticancer Drug Screen. Data for the rad50EPP+ strain (AID 151);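 note: 0% = growth of vehicle-treated control cultures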; conditions: S. cerevisiae rad50 mutant strain, active compounds read high
# Procedure, shortened: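 Yeast strain carrying rad50 alteration (rad50EPP+) exposed to compounds; growth inhibition measured relative to vehicle-treated controls.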
# [4] = NCI Yeast Anticancer Drug Screen. Data for the mgt1 strain (AID 153); conditions: S. cerevisiae mgt1 mutant growth inhibition, active compounds read high
# Procedure, shortened: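 Yeast mgt1 strain (DNA repair/cell-cycle alteration panel) exposed to compounds; growth inhibition measured relative to vehicle-treated controls.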
# [5] = NCI Yeast Anticancer Drug Screen. Data for the rad50 strain (AID 155);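 note: 0% = growth of vehicle-only cultures of the same strain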; conditions: S. cerevisiae rad50 strain growth inhibition, active compounds read high
# Procedure, shortened: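 Genetically altered yeast (DNA repair pathway); compound treatment; growth inhibition vs vehicle ctrl.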
# [6] = NCI Yeast Anticancer Drug Screen. Data for the mec2-1 strain (AID 157); conditions: S. cerevisiae mec2-1 strain, active compounds read high
# Procedure, shortened: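 mec2-1 yeast strain, carrying an alteration in DNA damage repair or cell cycle control, was exposed to compounds; growth inhibition was measured relative to vehicle-treated controls.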
# [7] = NCI Yeast Anticancer Drug Screen. Data for the rad14 strain (AID 159);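 note: 0% = growth of vehicle-treated control cultures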; conditions: S. cerevisiae rad14 strain growth inhibition, active compounds read high
# Procedure, shortened: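 Test compounds were applied to a repair-deficient yeast strain. Its growth was then compared with that of cultures given vehicle alone, and inhibition was expressed relative to those controls.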
# [8] = NCI Yeast Anticancer Drug Screen. Data for the sgs1 mgt1 strain (AID 161);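 note: 0% = growth of cultures given vehicle only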; conditions: S. cerevisiae sgs1 mgt1 strain, active compounds read high
# Procedure, shortened: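 Percent growth inhibition was derived by comparing compound-exposed mutant yeast with vehicle-exposed cultures. The strain carries alterations in DNA damage repair.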
# [9] = NCI Yeast Anticancer Drug Screen. Data for the CLN2oe strain (AID 163);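 note: 0% = growth of vehicle-only control cultures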; conditions: S. cerevisiae CLN2oe strain, active compounds read high
# Procedure, shortened: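 Yeast cells carrying a defined cell-cycle control alteration were exposed to test compounds. Growth inhibition was scored against vehicle-treated control cultures.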
# [10] = NCI Yeast Anticancer Drug Screen. Data for the cln2 rad14 strain (AID 165);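 note: 0% = growth equal to vehicle treated cultures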; conditions: S. cerevisiae cln2 rad14 strain, active compounds read high
# Procedure, shortened: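 Yeast carrying cln2 and rad14 alterations (cell cycle control and DNA damage repair) were exposed to compounds. Growth inhibition was measured against vehicle-treated controls.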
# [11] = NCI Yeast Anticancer Drug Screen. Data for the bub3 strain (AID 167); conditions: S. cerevisiae bub3 mutant strain, active compounds read high
# Procedure, shortened: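 Yeast carrying a defined mutation is treated with each compound, and growth is compared with that of vehicle-exposed cells to give inhibition.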
# [12] = NCI Yeast Anticancer Drug Screen. Data for the wt2 strain (AID 169);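 note: 0% = growth of vehicle-treated yeast cultures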; conditions: S. cerevisiae wt2 strain growth inhibition, active compounds read high
# Procedure, shortened: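 Yeast cells were exposed to test compounds, and growth inhibition was measured relative to vehicle-treated controls.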
# [13] = NCI Yeast Anticancer Drug Screen. Data for the mlh1 strain (AID 171);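 note: 0% = growth of vehicle-treated control cultures of the same strain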; conditions: S. cerevisiae mlh1 strain growth inhibition, active compounds read high
# Procedure, shortened: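 Yeast carrying a defined genetic alteration in DNA damage repair or cell cycle control were exposed to test compounds. Growth inhibition was measured relative to vehicle-treated controls.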
# [14] = NCI Yeast Anticancer Drug Screen. Data for the sgs1 strain (AID 173);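 note: 0% = growth of vehicle-only control cultures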; conditions: S. cerevisiae sgs1 mutant, active compounds read high
# Procedure, shortened: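 Yeast mutant strains carrying defined defects in DNA damage repair or cell cycle control were exposed to test compounds. Growth inhibition was scored against vehicle-treated controls.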
# [15] = NCI Yeast Anticancer Drug Screen. Data for the rad18 strain (AID 177); conditions: S. cerevisiae rad18 mutant growth inhibition, active compounds read high
# Procedure, shortened: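 Yeast carrying a defined DNA damage repair alteration were exposed to compounds. Growth inhibition was expressed relative to vehicle-treated controls.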
# [16] = NCI Yeast Anticancer Drug Screen. Data for the mlh1 rad18 strain (AID 175); conditions: S. cerevisiae mlh1 rad18 strain growth inhibition, active compounds read high
# Procedure, shortened: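 Growth inhibition of the yeast strain was measured after compound exposure and expressed relative to vehicle-treated controls. The strain carries defined defects in DNA damage repair.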
# [17] = at 5.0 µM (retest, dose inferred, filed as 0.5)
# [18] = at 50.0 µM (retest, dose inferred, filed as 5.0)
smiles,measurement,setting,value
COc1cc(C2SCC(=O)N2c2ccc(-c3ccc(-n4c(-c5ccccc5)nc5ccccc5c4=O)cc3)cc2)cc(OC)c1OC (stereo not drawn),growth inhibition,[1]; at 1.2 µM,-3%
same,growth inhibition,[1]; at 3.7 µM,-1%
same,growth inhibition,[1]; at 11.0 µM,1%
same,growth inhibition,[1]; at 33.0 µM,1%
same,growth inhibition,[1]; at 100.0 µM,-5%
same,growth inhibition,[2]; at 1.2 µM,0%
same,growth inhibition,[2]; at 3.7 µM,0%
same,growth inhibition,[2]; at 11.0 µM,0%
same,growth inhibition,[2]; at 33.0 µM,-2%
same,growth inhibition,[2]; at 100.0 µM,-8%
same,growth inhibition,[3]; at 1.2 µM,-2%
same,growth inhibition,[3]; at 3.7 µM,-1%
same,growth inhibition,[3]; at 11.0 µM,3%
same,growth inhibition,[3]; at 33.0 µM,4%
same,growth inhibition,[3]; at 100.0 µM,-1%
same,growth inhibition,[4]; at 1.2 µM,-1%
same,growth inhibition,[4]; at 3.7 µM,0%
same,growth inhibition,[4]; at 11.0 µM,-2%
same,growth inhibition,[4]; at 33.0 µM,-3%
same,growth inhibition,[4]; at 100.0 µM,-7%
same,growth inhibition,[5]; at 1.2 µM,-2%
same,growth inhibition,[5]; at 3.7 µM,2%
same,growth inhibition,[5]; [17],-1%
same,growth inhibition,[5]; at 11.0 µM,1%
same,growth inhibition,[5]; at 33.0 µM,3%
same,growth inhibition,[5]; [18],13%
same,growth inhibition,[5]; at 50.0 µM,25.9%
same,growth inhibition,[5]; at 100.0 µM,1%
same,growth inhibition,[6]; at 1.2 µM,0%
same,growth inhibition,[6]; at 3.7 µM,0%
same,growth inhibition,[6]; [17],2%
same,growth inhibition,[6]; at 11.0 µM,2%
same,growth inhibition,[6]; at 33.0 µM,4%
same,growth inhibition,[6]; [18],3%
same,growth inhibition,[6]; at 50.0 µM,19.6%
same,growth inhibition,[6]; at 100.0 µM,-2%
same,growth inhibition,[7]; at 1.2 µM,0%
same,growth inhibition,[7]; at 3.7 µM,0%
same,growth inhibition,[7]; at 11.0 µM,4%
same,growth inhibition,[7]; at 33.0 µM,6%
same,growth inhibition,[7]; at 100.0 µM,4%
same,growth inhibition,[8]; [17],8%
same,growth inhibition,[8]; [18],7%
same,growth inhibition,[8]; at 50.0 µM,21.6%
same,growth inhibition,[9]; at 1.2 µM,5%
same,growth inhibition,[9]; at 3.7 µM,7%
same,growth inhibition,[9]; at 11.0 µM,9%
same,growth inhibition,[9]; at 33.0 µM,10%
same,growth inhibition,[9]; at 100.0 µM,-2%
same,growth inhibition,[10]; [17],32%
same,growth inhibition,[10]; [18],13%
same,growth inhibition,[10]; at 50.0 µM,52.4%
same,growth inhibition,[11]; at 1.2 µM,-1%
same,growth inhibition,[11]; at 3.7 µM,4%
same,growth inhibition,[11]; [17],6%
same,growth inhibition,[11]; at 11.0 µM,17%
same,growth inhibition,[11]; at 33.0 µM,27%
same,growth inhibition,[11]; [18],73% (active)
same,growth inhibition,[11]; at 50.0 µM,71.7% (active)
same,growth inhibition,[11]; at 100.0 µM,41%
same,growth inhibition,[12]; at 1.2 µM,-1%
same,growth inhibition,[12]; at 3.7 µM,-2%
same,growth inhibition,[12]; at 11.0 µM,-2%
same,growth inhibition,[12]; at 33.0 µM,-3%
same,growth inhibition,[12]; at 100.0 µM,-8%
same,growth inhibition,[13]; at 1.2 µM,-1%
same,growth inhibition,[13]; at 3.7 µM,0%
same,growth inhibition,[13]; at 11.0 µM,1%
same,growth inhibition,[13]; at 33.0 µM,-1%
same,growth inhibition,[13]; at 100.0 µM,-3%
same,growth inhibition,[14]; at 1.2 µM,-3%
same,growth inhibition,[14]; at 3.7 µM,-1%
same,growth inhibition,[14]; at 11.0 µM,2%
same,growth inhibition,[14]; at 33.0 µM,-1%
same,growth inhibition,[14]; at 100.0 µM,-7%
same,growth inhibition,[15]; at 1.2 µM,-3%
same,growth inhibition,[15]; at 3.7 µM,0%
same,growth inhibition,[15]; at 11.0 µM,0%
same,growth inhibition,[15]; at 33.0 µM,3%
same,growth inhibition,[15]; at 100.0 µM,1%
Oc1c(Br)cc(Br)cc1C1CCCCC1,growth inhibition,[1]; at 1.2 µM,-13%
same,growth inhibition,[1]; at 3.7 µM,-10%
same,growth inhibition,[1]; at 11.0 µM,-2%
same,growth inhibition,[1]; at 33.0 µM,97% (active)
same,growth inhibition,[1]; at 100.0 µM,98% (active)
same,growth inhibition,[2]; at 1.2 µM,-21%
same,growth inhibition,[2]; at 3.7 µM,-12%
same,growth inhibition,[2]; at 11.0 µM,-6%
same,growth inhibition,[2]; at 33.0 µM,97% (active)
same,growth inhibition,[2]; at 100.0 µM,98% (active)
same,growth inhibition,[3]; at 1.2 µM,9%
same,growth inhibition,[3]; at 3.7 µM,9%
same,growth inhibition,[3]; at 11.0 µM,23%
same,growth inhibition,[3]; at 33.0 µM,39%
same,growth inhibition,[3]; at 100.0 µM,87% (active)
same,growth inhibition,[4]; at 1.2 µM,8%
same,growth inhibition,[4]; at 3.7 µM,13%
same,growth inhibition,[4]; at 11.0 µM,22%
same,growth inhibition,[4]; at 33.0 µM,97% (active)
same,growth inhibition,[4]; at 100.0 µM,98% (active)
same,growth inhibition,[5]; at 1.2 µM,-8%
same,growth inhibition,[5]; at 3.7 µM,-9%
same,growth inhibition,[5]; [17],39%
same,growth inhibition,[5]; at 11.0 µM,5%
same,growth inhibition,[5]; at 33.0 µM,95% (active)
same,growth inhibition,[5]; [18],99% (active)
same,growth inhibition,[5]; at 50.0 µM,89.2% (active)
same,growth inhibition,[5]; at 100.0 µM,96% (active)
same,growth inhibition,[6]; at 1.2 µM,-9%
same,growth inhibition,[6]; at 3.7 µM,-3%
same,growth inhibition,[6]; [17],71% (active)
same,growth inhibition,[6]; at 11.0 µM,5%
same,growth inhibition,[6]; at 33.0 µM,96% (active)
same,growth inhibition,[6]; [18],99% (active)
same,growth inhibition,[6]; at 50.0 µM,90.8% (active)
same,growth inhibition,[6]; at 100.0 µM,98% (active)
same,growth inhibition,[7]; at 1.2 µM,-22%
same,growth inhibition,[7]; at 3.7 µM,-4%
same,growth inhibition,[7]; at 11.0 µM,3%
same,growth inhibition,[7]; at 33.0 µM,97% (active)
same,growth inhibition,[7]; at 100.0 µM,98% (active)
same,growth inhibition,[8]; [17],-16%
same,growth inhibition,[8]; [18],98% (active)
same,growth inhibition,[8]; at 50.0 µM,91.8% (active)
same,growth inhibition,[9]; at 1.2 µM,22%
same,growth inhibition,[9]; at 3.7 µM,13%
same,growth inhibition,[9]; at 11.0 µM,27%
same,growth inhibition,[9]; at 33.0 µM,98% (active)
same,growth inhibition,[9]; at 100.0 µM,99% (active)
same,growth inhibition,[10]; [17],41%
same,growth inhibition,[10]; [18],99% (active)
same,growth inhibition,[10]; at 50.0 µM,89.6% (active)
same,growth inhibition,[11]; at 1.2 µM,7%
same,growth inhibition,[11]; at 3.7 µM,19%
same,growth inhibition,[11]; [17],4%
same,growth inhibition,[11]; at 11.0 µM,25%
same,growth inhibition,[11]; at 33.0 µM,96% (active)
same,growth inhibition,[11]; [18],98% (active)
same,growth inhibition,[11]; at 50.0 µM,89.8% (active)
same,growth inhibition,[11]; at 100.0 µM,97% (active)
same,growth inhibition,[13]; at 1.2 µM,-26%
same,growth inhibition,[13]; at 3.7 µM,-12%
same,growth inhibition,[13]; at 11.0 µM,-5%
same,growth inhibition,[13]; at 33.0 µM,91% (active)
same,growth inhibition,[13]; at 100.0 µM,96% (active)
same,growth inhibition,[14]; at 1.2 µM,-25%
same,growth inhibition,[14]; at 3.7 µM,-16%
same,growth inhibition,[14]; at 11.0 µM,10%
same,growth inhibition,[14]; at 33.0 µM,95% (active)
same,growth inhibition,[14]; at 100.0 µM,97% (active)
same,growth inhibition,[16]; [17],44%
same,growth inhibition,[16]; [18],100% (active)
same,growth inhibition,[16]; at 50.0 µM,87.1% (active)
same,growth inhibition,[15]; at 1.2 µM,-16%
same,growth inhibition,[15]; at 3.7 µM,1%
same,growth inhibition,[15]; at 11.0 µM,15%
same,growth inhibition,[15]; at 33.0 µM,93% (active)
same,growth inhibition,[15]; at 100.0 µM,97% (active)
